# Hits are enriched below; roughly 11% of the tested compounds scored in any of these assays.
# AmpC no deterg – inhibitors of E. coli AmpC beta-lactamase without detergent; hit rate 0.52% among 330,000; P00811; AID 485341; AmpC nitrocefin hydrolysis, absorbance 480 nm, 0.0001% Triton; Potency, µM (highest dose often 57.1 µM), inactives show top-dose activity change, negative = inhibition, most hits filed as inhibitors;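 further: plate controls were no compound for no effect and no enzyme for full effect; nearly all actives have a fitted effect of over 20% in size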
# Target sequence (P00811 whole entry, looked up): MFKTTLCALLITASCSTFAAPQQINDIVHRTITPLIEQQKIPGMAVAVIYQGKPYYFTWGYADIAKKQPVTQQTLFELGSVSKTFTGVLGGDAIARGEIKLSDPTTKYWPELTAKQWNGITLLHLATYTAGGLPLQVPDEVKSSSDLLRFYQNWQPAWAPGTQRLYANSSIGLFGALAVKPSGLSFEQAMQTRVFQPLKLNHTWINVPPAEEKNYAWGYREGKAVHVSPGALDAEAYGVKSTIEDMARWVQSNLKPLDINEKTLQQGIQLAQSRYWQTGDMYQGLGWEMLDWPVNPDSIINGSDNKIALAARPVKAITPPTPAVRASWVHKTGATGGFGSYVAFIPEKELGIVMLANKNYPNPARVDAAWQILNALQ
#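 AmpC (5.3 nM in the dispensed reagent) in 20 mM phosphate pH 7.0 with 0.01% (detergent screen) or 0.0001% Triton X-100 was preincubated with compounds for 15 min at room temperature. Nitrocefin was then added from an 800 uM solution, and hydrolysis was followed at 480 nm.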
# AmpC inh detg – AmpC beta-lactamase inhibition with detergent present; Potency, µM (top dose mostly 114 µM), for inactives: top-dose activity change, negative = inhibition, most hits filed as inhibitors; P00811; AmpC hydrolysis of nitrocefin, absorbance 480 nm, 0.01% Triton; hit rate 0.041% among 370,000;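 further: 0% = no-compound wells and -100% = no-enzyme wells; nearly all actives have a fitted effect of over 25% in size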
#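 AmpC (5.3 nM in the dispensed reagent) in 20 mM phosphate pH 7.0 with 0.01% (detergent screen) or 0.0001% Triton X-100 was preincubated with compounds for 15 min at room temperature. Nitrocefin was then added from an 800 uM solution, and hydrolysis was followed at 480 nm.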
# HCV inh – HCV inhibition | hit rate 3.4% among 340,000 | Huh7.5.1 HCVcc-Cre infection, luciferase reporter, 44 h | Potency, µM (highest dose often 41.8 µM), for the others: at the highest dose activity change, negative = inhibition, actives largely listed as inhibitors
#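 Cells seeded at 1,000/well and cultured 4 h, then compounds added followed by HCVcc-Cre virus (~0.5 moi). After 44 h further culture, luciferase substrate was added, plates held 15 min at room temperature, and luminescence read for 15 sec.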
# Pf growth 96h – P. falciparum growth inhibition at 96 hour, primary screen for plastid delayed-death inhibitors. Potency, µM (series often up to 28.7 µM), for the others: top-dose activity change, negative = inhibition, usual class: inhibitors. P. falciparum luciferase reporter growth, 96 h. hit rate 6.9% among 320,000
#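 Luminescence readout: decreased luciferase signal marks inhibited growth of reporter-expressing P. falciparum in infected red cells (2% hematocrit, 0.05% parasitemia final), exposed to compound two generations (96 h, 37 C, 5% CO2).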
# AMA1-RON2 inh – disrupts binding of P. falciparum AMA1 to RON2 | AlphaScreen AMA1-biotinylated RON2 peptide binding | Potency, µM (top dose mostly 58.2 µM), inactives show at the highest dose activity change, negative = inhibition, hits mostly inhibitors | hit rate 0.2% among 360,000 | AID 720542;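 further: 0% = vehicle wells and -100% = peptide control; nearly all actives have a fitted effect of over 45% in size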
#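 AMA1 (3D7) with his tag at 25 nM final met compounds first, then biotinylated RON2 peptide at 25 nM; detection used donor plus acceptor beads, 10 µg/mL apiece, read by AlphaScreen after 30 min at room temperature.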
# Pf growth 48h – inhibits P. falciparum growth in the first generation, 48 h. P. falciparum luciferase growth in erythrocytes, 48 h. hit rate 5.9% among 310,000. Potency, µM (series often up to 28.7 µM), inactives show top-dose activity change, negative = inhibition, hits mostly inhibitors. AID 504832
#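 Firefly luciferase activity from engineered P. falciparum reports growth; inhibitors lower the luminescent signal. Cultures contained 2% hematocrit erythrocytes at 0.1% final parasitemia.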
# * hit, by the source's call; u = inconclusive; x = no result given. The call rests on the fitted dose curve; in most records, active means well fitted curve in the direction sought with a large enough effect; inconclusive means small, poorly fitted or top-dose-only effect, or another doubt; inactive means no such curve, though single readings can be large; an effect the other way counts as inactive or inconclusive. Unless noted, on the % scale 0 is the no-effect control and ±100 the full control effect; potency means the concentration at half of the fitted maximal effect.
SMILES,AmpC no deterg,AmpC inh detg,HCV inh,Pf growth 96h,AMA1-RON2 inh,Pf growth 48h
Cc1cc(N/N=C/c2ccc(F)cc2)nc(NCc2ccccc2)n1,-35.1%,-11.4%,11.2µM*,u,-18.3%,0.415µM*
COc1ccc(CCNC(=O)c2ccc3c(c2)CCN3S(C)(=O)=O)cc1OC,x,19.5%,x,x,x,x
CCCNc1c(NC(=O)COc2ccc(Cl)cc2)c(=O)oc2ccccc12,-19.5%,-5.2%,-6.0%,u,-6.3%,0.0657µM*
Cc1cc2oc(C(=O)Nc3c(C(=O)Nc4ccccc4)oc4ccccc34)cc(=O)c2cc1C,x,1.7%,x,x,x,x
O=C(CSc1ccc([N+](=O)[O-])cn1)Nc1ccc2[nH]c(=O)[nH]c2c1,-7.3%,-11.4%,0.7%,4.65µM*,3.1%,11.1%
CCc1cccc(C)c1NC(=O)CN1C(=O)c2ccccc2Sc2ncccc21,x,19.4%,x,x,x,x
Cn1c(SCC(=O)N2CCCCCC2)nc2c(c1=O)SCC2,-3.5%,-6.8%,-4.8%,4.65µM*,-8.2%,-25.7%
CCn1ccc2cc(S(=O)(=O)N3CCC(C(=O)NCc4ccc(OC)cc4)CC3)ccc21,x,-2.7%,x,x,x,x
CCN(C(=O)CCNC(=O)Cn1cnc2ccccc2c1=O)c1cc(OC)ccc1OC,x,7.2%,x,x,x,x
CCCN(CCC)C(=O)c1cc([N+](=O)[O-])cc2c1-c1ccc([N+](=O)[O-])cc1C2=C(C#N)C#N,-28.7%,7.4%,u,11.7µM*,-1.7%,11.7µM*
CC(NS(C)(=O)=O)C(c1cccs1)N1CCN(C)CC1 (centres undefined),-8.2%,-1.4%,5.1%,-1.4%,13.2%,-19.0%
Cc1ccc(N2CCN(C(=O)c3cnn(-c4ccc(F)cc4F)c3C3CCN(C(=O)OC(C)(C)C)CC3)CC2)c(C)c1,x,5.6%,x,x,x,x
COc1cccc(N2CCN(C(=O)CC(C)(C)CC3=NS(=O)(=O)c4ccccc4N3)CC2)c1,53.1%,-1.8%,11.2µM*,u,-4.0%,u
C=C(C)COc1ccc(-c2ncncc2-c2ccccc2)c(O)c1,-14.3%,1.1%,-18.6%,13.1µM*,52.4%,9.28µM*
N#Cc1c(SCC(=O)N2CCCCC2)nsc1SCC(=O)N1CCCCC1,-10.2%,-13.2%,1.9%,0.0%,10.3%,14.7µM*
CCc1ccccc1NC(=O)CN(c1ccccc1)S(=O)(=O)c1ccsc1C(=O)OC,x,3.6%,x,x,x,x
Cc1ccc(O)c(C(=O)CC(=O)c2ccc(C(C)(C)C)cc2)c1,-41.1%,u,u,u,51.4%,u
O=C(NCc1ccc2c(c1)OCO2)c1ccc2c(c1)N(Cc1ccccc1F)C(=O)c1ccccc1S2,x,0.1%,x,x,x,x
O=C(/C=C/Nc1ccc(F)cc1)c1cccs1,x,x,4.2%,x,-3.6%,x
CC(C)(C)OC(=O)N1CCC[C@H]1C(=O)N/N=C/c1ccc2ncccc2c1,-4.3%,4.6%,-6.2%,11.7µM*,-3.4%,u
O=C(NNc1cc(N2CCOCC2)nc(N2CCOCC2)n1)c1ccc(Cl)c(Cl)c1,30.4%,-4.7%,u,-14.8%,1.1%,-3.7%
C[C@@]12C(=O)Nc3cc(Cl)ccc3C(=O)N1[C@H]1c3cc(Cl)ccc3OC[C@@H]1[C@@H]2c1ccccc1,-27.3%,x,u,x,-5.5%,x
Cc1ccc(NS(=O)(=O)c2ccc3c(c2)NC(=O)CCS3)cc1C,-10.2%,1.2%,-8.9%,u,0.0%,13.1µM*
COc1ccc(CCNC(=O)c2ccc(CNS(=O)(=O)c3ccc(C(C)(C)C)cc3)cc2)cc1OC,2.2%,-9.5%,u,13.1µM*,5.1%,u
